Structures are written as SMILES. Structures can show the parent of a compound that is named as a salt.

The assay has as its system Saccharomyces cerevisiae BY4741 SeMeCo community. In words: z-score of subpopulation abundance vs DMSO median, subpopulation auxotrophic for LM; higher = larger share of this subpopulation than in DMSO controls. As to conditions: 10 µM; 24 h; SM minimal medium; subpopulation (auxotrophy): LM. As to the method:
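Fluorescent four-plasmid SeMeCo (self-establishing metabolically cooperating S. cerevisiae BY4741 community; plasmids pH-mRuby2, pL-mWasabi, pU-eCFP, pM-TagRFP657) was grown 24 h in minimal SM medium with each Selleck FDA-approved drug at 10 µM in 384-well plates. Cells were fixed and imaged by high-content confocal microscopy. For each auxotrophic subpopulation (and the prototroph), a z-score gives the deviation from the DMSO vehicle-control population median.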
In the case of `CCN(C)C(=O)Oc1cccc([C@H](C)N(C)C)c1` [Rivastigmine Tartrate], the “z-score of subpopulation abundance” value stood at 0. Under `C[C@@H]1CC[C@H]2[C@@H](C)C(=O)O[C@@H]3O[C@@]4(C)CC[C@@H]1[C@]32OO4` [Artemisinin] stands -1.74; under `CC[C@@]1(O)C(=O)OCc2c1cc1n(c2=O)Cc2cc3ccccc3nc2-1` [Camptothecin], -0.25; under `COc1ccc2c(c1)[C@]13CCCC[C@@H]1[C@H](C2)N(C)CC3` [Dextromethorphan hydrobromide hydrate], -0.18.

As to `CN[C@@H]1[C@@H](O)[C@@H](O[C@@H]2[C@@H](O)[C@H](O[C@H]3O[C@H](CN)CC[C@H]3N)[C@@H](N)C[C@H]2N)OC[C@]1(C)O.CN[C@@H]1[C@@H](O)[C@@H](O[C@@H]2[C@@H](O)[C@H](O[C@H]3O[C@H]([C@@H](C)N)CC[C@H]3N)[C@@H](N)C[C@H]2N)OC[C@]1(C)O.CN[C@@H]1[C@@H](O)[C@@H](O[C@@H]2[C@@H](O)[C@H](O[C@H]3O[C@H]([C@@H](C)NC)CC[C@H]3N)[C@@H](N)C[C@H]2N)OC[C@]1(C)O` [Gentamicin Sulfate], the “z-score of subpopulation abundance” value is -0.12. Consider `C[N+](C)(C)CCCCCCCCCC[N+](C)(C)C` [Decamethonium Bromide], for which the “z-score of subpopulation abundance” value is -0.15. To `O=c1cccc2n1C[C@@H]1CNC[C@H]2C1` [Cytisine] belongs -0.02; to `COc1ccc2c3c([nH]c2c1)C(C)=NCC3` [Harmaline], 4.83; to `CN(C)C(=O)Oc1ccc[n+](C)c1` [Pyridostigmine Bromide], -0.35.

On to `NC(=O)CN1CCCC1=O` [Piracetam], for which the “z-score of subpopulation abundance” value stood at 1.96. For the compound `N[C@@H]1C[C@H]1c1ccccc1` [Tranylcypromine (2-PCPA) HCl], the “z-score of subpopulation abundance” value was -0.94.

For the compound `CN1C(=O)COc2c(C(=O)NC3CN4CCC3CC4)cc(Cl)cc21` (stereo not given) [Azasetron HCl], the “z-score of subpopulation abundance” value is 1.69. For `CN1[C@@H]2C[C@@H](OC(=O)[C@H](CO)c3ccccc3)C[C@H]1[C@@H]1O[C@@H]12` [Scopolamine HBr], the “z-score of subpopulation abundance” value was -0.51. Take `Cc1cc(O)ccc1Cl` [Chlorocresol]: the “z-score of subpopulation abundance” value was -0.37. To `CCN(C)C(=O)Oc1cccc([C@H](C)N(C)C)c1` [Rivastigmine] belongs -0.54. Consider `C=CCN1C[C@H](C(=O)N(CCCN(C)C)C(=O)NCC)C[C@@H]2c3cccc4[nH]cc(c34)C[C@H]21` [Cabergoline], for which the “z-score of subpopulation abundance” value was -0.31. `CN1c2ccccc2C(NCCCCCCC(=O)O)c2ccc(Cl)cc2S1(=O)=O` (stereo not given) [Tianeptine sodium]: the “z-score of subpopulation abundance” value is -0.12. Consider `CCCCCCCCCCCCCCCC[n+]1ccccc1` [Cetylpyridinium Chloride], for which the “z-score of subpopulation abundance” value was 0.44. Under `Nc1nc(N)nc(NC2CC2)n1` [Cyromazine] stands 0.84; under `C[C@H]1O[C@H](O[C@H]2[C@H](O)[C@@H](O)[C@@H](O)[C@H](O)[C@@H]2O)[C@@H](N)C[C@@H]1NC(=N)C(=O)O` [Kasugamycin hydrochloride], 0.45; under `C[N+]12CCC(CC1)C(OC(=O)C(O)(c1ccccc1)c1ccccc1)C2` (stereo not given) [Clidinium Bromide], -0.72. On to `CCC1=C[C@H]2CN3CCc4c([nH]c5ccccc45)[C@](C(=O)OC)(C2)[C@H]13` [Catharanthine], for which the “z-score of subpopulation abundance” value was -0.74. As to `O=C(O[C@H]1C[C@H]2CC[C@@H](C1)[N+]21CCCC1)C(O)(c1ccccc1)c1ccccc1` [Trospium chloride], the “z-score of subpopulation abundance” value was -0.54. To `CC(=O)OCC1=C(C(=O)O)N2C(=O)C(N)C2SC1` (stereo not given) [7-Aminocephalosporanic acid] belongs -0.28; to `Nc1ccncc1` [4-Aminopyridine], 0.74; to `CC(C)=CCOc1c2occc2cc2ccc(=O)oc12` [Imperatorin], 0. `CN(C)[C@@H]1C(=O)C(C(N)=O)=C(O)[C@@]2(O)C(=O)C3=C(O)c4c(O)cccc4[C@@](C)(O)[C@H]3[C@H](O)[C@@H]12` [Oxytetracycline Dihydrate]: the “z-score of subpopulation abundance” value is -0.49. Regarding `CC1(C)SC2C(N)C(=O)N2C1C(=O)O` (stereo not given) [6-Aminopenicillanic acid], the “z-score of subpopulation abundance” value was 0.56. Consider `CCCN1C[C@H](CSC)C[C@@H]2c3cccc4[nH]cc(c34)C[C@H]21` [Pergolide Mesylate], for which the “z-score of subpopulation abundance” value was -0.22. In the case of `COc1ccc2[nH]cc(CCN)c2c1` [5-Methoxytryptamine], the “z-score of subpopulation abundance” value is 0.28. To `CC[N+](C)(CC)CCOC(=O)C(O)(c1ccccc1)c1ccccc1` [Methylbenactyzine Bromide] belongs -0.89; to `CCOC(=O)Nc1ccc(NCc2ccc(F)cc2)cc1N` [Retigabine], -0.12; to `CNC1CC(N)C(O)C(OC2OC(CO)C(O)C3OC4(OC(C(N)CO)C(O)C(O)C4O)OC23)C1O` (stereo not given) [Hygromycin B], -0.12. Regarding `CC(C)N(CCC(C(N)=O)(c1ccccc1)c1ccccn1)C(C)C` (stereo not given) [Disopyramide], the “z-score of subpopulation abundance” value came to 1.31. On to `CC[C@H]1CN2CC[C@]3(C(=O)Nc4ccccc43)[C@@H]2C[C@@H]1/C(=C\OC)C(=O)OC` [Rhynchophylline], for which the “z-score of subpopulation abundance” value is -0.11. Under `COc1cc2c(cc1OC)C1CC(=O)C(CC(C)C)CN1CC2` (stereo not given) [Tetrabenazine (Xenazine)] stands 0.75. With `CN1[C@@H]2CC[C@H]1C[C@@H](OC(=O)[C@H](CO)c1ccccc1)C2` [Hyoscyamine], the “z-score of subpopulation abundance” value is -0.17. Regarding `C=C(C)[C@H]1Cc2c(ccc3c2O[C@@H]2COc4cc(OC)c(OC)cc4[C@@H]2C3=O)O1` [Rotenone (Barbasco)], the “z-score of subpopulation abundance” value is -0.22.

For `CN(C)[C@@H]1C(=O)C(C(N)=O)=C(O)[C@@]2(O)C(=O)C3=C(O)c4c(O)ccc(Cl)c4[C@@](C)(O)[C@H]3C[C@@H]12` [Chlortetracycline HCl], the “z-score of subpopulation abundance” value was -0.46. Turning to `COC(=O)C1=CCCN(C)C1` [Arecoline HBr], the “z-score of subpopulation abundance” value came to 0.61.

The values above are taken from the supplement of paper PMC8975748.
